Details in all cases: mRNA level, 48 h; actives raise or lower the signal
Read-out in assay [1]: Potassium channel subfamily K member 1 (KCNK1), KCNK1 (gene 3775)
Kind of assay: LTEA_HepaRG_KCNK1: Life Technologies and Expression Analysis (LTEA) Assay for Potassium channel subfamily K member 1 (KCNK1) using HepaRG (AID 2283511). The essentials: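 HepaRG, 48 h exposure, 8-pt half-log series top 100 uM, 0.5% DMSO vehicle, duplicates. Readout: KCNK1 transcript by qRT-PCR (Fluidigm array), housekeeping-normalized; bidirectional curve fit relative to DMSO baseline.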

Read-out in assay [2]: Keratin 19 (KRT19), KRT19 (gene 3880)
Kind of assay: LTEA_HepaRG_KRT19: Life Technologies and Expression Analysis (LTEA) Assay for Keratin 19 (KRT19) using HepaRG (AID 2283512). The essentials:
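KRT19 transcript levels, measured by Fluidigm qRT-PCR against three housekeeping genes, are fitted for gain or loss of signal relative to DMSO. Human HepaRG cells receive test chemicals (top 100 uM, half-log steps, 0.5% DMSO) for 48 hours.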

Read-out in assay [3]: JUN Transcription Factor, JUN (gene 3725)
Nature of the assay: LTEA_HepaRG_JUN: Life Technologies and Expression Analysis (LTEA) Assay for JUN Transcription Factor using HepaRG (AID 2283513). The essentials:
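HepaRG, 48 h exposure, 8-pt half-log series top 100 uM, 0.5% DMSO, duplicate. JUN mRNA by qRT-PCR (Fluidigm), housekeeping-normalized (ACTB/GAPDH/POLR2A); bidirectional curve fit vs DMSO baseline.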

Read-out in assay [4]: Lipase C (LIPC), LIPC (gene 3990)
Nature of the assay: LTEA_HepaRG_LIPC: Life Technologies and Expression Analysis (LTEA) Assay for Lipase C (LIPC) using HepaRG (AID 2283514). The essentials:
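HepaRG, 48 h exposure, 8-pt half-log series from 100 uM in 0.5% DMSO, duplicates. Readout: LIPC mRNA by Fluidigm qRT-PCR, housekeeping-normalized (ACTB/GAPDH/POLR2A). Gain or loss fitted bidirectionally against DMSO baseline.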

Read-out in assay [5]: Lipoprotein lipase (LPL), LPL (gene 4023)
Kind of assay: LTEA_HepaRG_LPL: Life Technologies and Expression Analysis (LTEA) Assay for Lipoprotein lipase (LPL) using HepaRG (AID 2283515). The essentials: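 HepaRG, 48 h exposure, 8-pt half-log dilutions from 100 uM, 0.5% DMSO vehicle, duplicates; qRT-PCR (Fluidigm array) of LPL mRNA vs housekeeping genes; bidirectional curve fit relative to DMSO baseline.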

Read-out in assay [6]: MicroRNA 122 (MIR122), gene 406906
Nature of the assay: LTEA_HepaRG_MIR122: Life Technologies and Expression Analysis (LTEA) Assay for MicroRNA 122 (MIR122) using HepaRG (AID 2283516). Also: the transcript read is the microRNA miR-122. The essentials:
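qRT-PCR read-out (TaqMan, Fluidigm array), normalized to three housekeeping genes; HepaRG cells dosed 48 h at 8 concentrations up to 100 uM in 0.5% DMSO, duplicate; gain or loss fitted against DMSO baseline.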

Read-out in assay [7]: matrix metalloproteinase-10 (MMP10), MMP10 (gene 4319)
Nature of the assay: LTEA_HepaRG_MMP10: Life Technologies and Expression Analysis (LTEA) Assay for matrix metalloproteinase-10 (MMP10) using HepaRG (AID 2283517). A digest of the protocol:
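Transcript levels come from Fluidigm qRT-PCR normalized to three housekeeping genes, with curves fitted bidirectionally against 0.5% DMSO. Human HepaRG cells were dosed for 48 hours at concentrations up to 100 uM.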

Read-out in a further assay: MYC, MYC (gene 4609)
Kind of assay: LTEA_HepaRG_MYC: Life Technologies and Expression Analysis (LTEA) Assay for MYC using HepaRG (AID 2283518). A digest of the protocol:
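HepaRG, ~100,000 cells/well, collagen I; 48 h plating; serum-free induction medium; 48 h dosing, duplicate, 100 uM top, half-log, 0.5% DMSO; total RNA → qRT-PCR MYC; gain/loss fit vs DMSO.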

Read-out in assay [8]: matrix metalloproteinase-3 (MMP3), MMP3 (gene 4314)
Kind of assay: LTEA_HepaRG_MMP3: Life Technologies and Expression Analysis (LTEA) Assay for matrix metalloproteinase-3 (MMP3) using HepaRG (AID 2283519). The essentials:
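qRT-PCR read-out of MMP3 mRNA (normalised to three housekeeping genes) in HepaRG liver cells after 48 h chemical exposure; 8-point half-log series, top 100 uM, 0.5% DMSO vehicle. Bidirectional curve fitting against DMSO baseline.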

Read-out in assay [9]: Paternally Expressed 10 (PEG10), PEG10 (gene 23089)
Kind of assay: LTEA_HepaRG_PEG10: Life Technologies and Expression Analysis (LTEA) Assay for Paternally Expressed 10 (PEG10) using HepaRG (AID 2283520). A digest of the protocol:
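qRT-PCR read-out: PEG10 mRNA normalised to three housekeeping genes, fitted bidirectionally against 0.5% DMSO vehicle. HepaRG cells received test chemicals for 48 h in serum-free induction medium, 8 points, top 100 uM, half-log steps.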

Read-out in assay [10]: Nuclear factor NF-kappa-B p105 subunit (Homo sapiens) (UniProt P19838)
Nature of the assay: LTEA_HepaRG_NFKB1: Life Technologies and Expression Analysis (LTEA) Assay for Nuclear Factor Kappa B Subunit 1 (NFKB1) using HepaRG (AID 2283521).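 Also: differentiated human HepaRG liver cells in serum-free induction medium; TaqMan qRT-PCR transcript normalised to ACTB GAPDH and POLR2A housekeeping genes.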 The essentials:
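HepaRG, 48 h exposure; 8-pt half-log series from 100 uM in 0.5% DMSO; duplicates. Readout: NFKB1 mRNA by qRT-PCR (Fluidigm arrays), housekeeping-normalized. Gain/loss fit vs DMSO baseline.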

Read-out in assay [11]: Protein phosphatase 2A (PPP2R4), PTPA (gene 5524)
Kind of assay: LTEA_HepaRG_PPP2R4: Life Technologies and Expression Analysis (LTEA) Assay for Protein phosphatase 2A (PPP2R4) using HepaRG (AID 2283522). A digest of the protocol:
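HepaRG, 48 h exposure, 8-pt half-log series from 100 uM, 0.5% DMSO vehicle, duplicates. Readout: PPP2R4 mRNA, Fluidigm qRT-PCR, housekeeping-normalized. Bidirectional curve fit vs DMSO baseline.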

Read-out in assay [12]: Phosphatase and tensin (PTEN), PTEN (gene 5728)
Kind of assay: LTEA_HepaRG_PTEN: Life Technologies and Expression Analysis (LTEA) Assay for Phosphatase and tensin (PTEN) using HepaRG (AID 2283523). A digest of the protocol:
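HepaRG, 48 h exposure, 8-pt half-log series from 100 uM top, 0.5% DMSO vehicle, duplicates. Readout: Fluidigm qRT-PCR of PTEN transcript; housekeeping normalization (ACTB, GAPDH, POLR2A). Gain or loss fitted relative to DMSO baseline.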

Read-out in assay [13]: Pyruvate Dehydrogenase Kinase 4 (PDK4), PDK4 (gene 5166)
Kind of assay: LTEA_HepaRG_PDK4: Life Technologies and Expression Analysis (LTEA) Assay for Pyruvate Dehydrogenase Kinase 4 (PDK4) using HepaRG (AID 2283525). The essentials:
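HepaRG (human liver line), 48 h chemical exposure, 8-pt half-log CRC top 100 uM, 0.5% DMSO vehicle, duplicates. Readout: TaqMan qRT-PCR of PDK4 mRNA, housekeeping-normalized; gain/loss fit relative to DMSO baseline.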

Read-out in assay [14]: NAD(P)H dehydrogenase [quinone] 1 (NQO1), NQO1 (gene 1728)
Kind of assay: LTEA_HepaRG_NQO1: Life Technologies and Expression Analysis (LTEA) Assay for NAD(P)H dehydrogenase [quinone] 1 (NQO1) using HepaRG (AID 2283526). The essentials:
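qRT-PCR read-out (Fluidigm TaqMan), normalized to three housekeeping genes, after 48 h chemical exposure of HepaRG cells. Concentrations: eight points, top 100 uM, half-log steps, 0.5% DMSO vehicle. Gain or loss of signal fitted relative to DMSO.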

Read-out in assay [15]: Nuclear factor erythroid 2-related factor 2 (Homo sapiens) (UniProt Q16236)
Kind of assay: LTEA_HepaRG_NFE2L2: Life Technologies and Expression Analysis (LTEA) Assay for Nuclear factor erythroid 2-related factor 2 (NFE2L2) Transcription Factor using HepaRG (AID 2283527).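 Also: TaqMan qRT-PCR transcript level normalised to ACTB GAPDH and POLR2A housekeeping genes.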 The essentials: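 HepaRG, 48 h dosing, 8-pt half-log series from 100 uM in 0.5% DMSO, duplicates. Read-out: NFE2L2 mRNA by qRT-PCR (ACTB/GAPDH/POLR2A normalization). Bidirectional curve fit vs DMSO baseline.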

Read-out in assay [16]: succinate dehydrogenase complex iron sulfur subunit B (SDHB), SDHB (gene 6390)
Kind of assay: LTEA_HepaRG_SDHB: Life Technologies and Expression Analysis (LTEA) Assay for succinate dehydrogenase complex iron sulfur subunit B (SDHB) using HepaRG (AID 2283528). The essentials:
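Readout is SDHB transcript level by qRT-PCR, normalised to three housekeeping genes and fitted bidirectionally against 0.5% DMSO vehicle. Human HepaRG cells were treated for 48 h at up to 100 uM.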

Read-out in assay [17]: Signal transducer and activator of transcription 3 (Homo sapiens) (UniProt P40763)
Kind of assay: LTEA_HepaRG_STAT3: Life Technologies and Expression Analysis (LTEA) Assay for Signal transducer and activator of transcription (STAT3) using HepaRG (AID 2283529). A digest of the protocol:
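HepaRG, 48 h exposure, 8-pt half-log series (top 100 uM), 0.5% DMSO vehicle, duplicates. Readout: STAT3 transcript by Fluidigm qRT-PCR, housekeeping-normalized; bidirectional fit vs DMSO baseline.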

Read-out in assay [18]: solute carrier (SLC22A1), SLC22A1 (gene 6580)
Kind of assay: LTEA_HepaRG_SLC22A1: Life Technologies and Expression Analysis (LTEA) Assay for solute carrier (SLC22A1) using HepaRG (AID 2283524). The essentials:
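qRT-PCR readout (TaqMan, Fluidigm arrays) of SLC22A1 transcript, normalized to three housekeeping genes; bidirectional curve fit relative to 0.5% DMSO vehicle. Differentiated human HepaRG cells, 48 h chemical exposure, top concentration 100 uM, half-log steps, eight points.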

Calls of active or inactive are those of the source. The calls were made as follows: active = hit-call score of the fitted dose curve at least 0.9, where 1 is the maximum; inactive = score below 0.9.

Nuclear factor erythroid 2-related factor 2 (Homo sapiens), sequence (Q16236 whole entry, looked up): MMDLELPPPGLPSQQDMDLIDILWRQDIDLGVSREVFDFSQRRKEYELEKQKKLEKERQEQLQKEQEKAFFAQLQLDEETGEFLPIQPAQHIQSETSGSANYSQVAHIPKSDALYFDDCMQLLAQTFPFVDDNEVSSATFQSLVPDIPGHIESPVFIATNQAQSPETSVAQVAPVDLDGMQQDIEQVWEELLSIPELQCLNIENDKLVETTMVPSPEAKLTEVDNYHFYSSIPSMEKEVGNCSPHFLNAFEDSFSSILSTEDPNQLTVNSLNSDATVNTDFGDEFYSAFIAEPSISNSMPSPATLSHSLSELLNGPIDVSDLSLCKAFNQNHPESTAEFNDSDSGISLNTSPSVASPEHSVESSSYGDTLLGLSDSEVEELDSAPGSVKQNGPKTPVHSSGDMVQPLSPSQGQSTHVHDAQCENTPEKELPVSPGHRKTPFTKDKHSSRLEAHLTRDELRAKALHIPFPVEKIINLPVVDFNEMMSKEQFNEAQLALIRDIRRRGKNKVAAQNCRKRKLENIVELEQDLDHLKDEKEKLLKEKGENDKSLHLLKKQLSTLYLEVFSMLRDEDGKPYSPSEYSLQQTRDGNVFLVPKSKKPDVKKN
Signal transducer and activator of transcription 3 (Homo sapiens), sequence (P40763 whole entry, looked up): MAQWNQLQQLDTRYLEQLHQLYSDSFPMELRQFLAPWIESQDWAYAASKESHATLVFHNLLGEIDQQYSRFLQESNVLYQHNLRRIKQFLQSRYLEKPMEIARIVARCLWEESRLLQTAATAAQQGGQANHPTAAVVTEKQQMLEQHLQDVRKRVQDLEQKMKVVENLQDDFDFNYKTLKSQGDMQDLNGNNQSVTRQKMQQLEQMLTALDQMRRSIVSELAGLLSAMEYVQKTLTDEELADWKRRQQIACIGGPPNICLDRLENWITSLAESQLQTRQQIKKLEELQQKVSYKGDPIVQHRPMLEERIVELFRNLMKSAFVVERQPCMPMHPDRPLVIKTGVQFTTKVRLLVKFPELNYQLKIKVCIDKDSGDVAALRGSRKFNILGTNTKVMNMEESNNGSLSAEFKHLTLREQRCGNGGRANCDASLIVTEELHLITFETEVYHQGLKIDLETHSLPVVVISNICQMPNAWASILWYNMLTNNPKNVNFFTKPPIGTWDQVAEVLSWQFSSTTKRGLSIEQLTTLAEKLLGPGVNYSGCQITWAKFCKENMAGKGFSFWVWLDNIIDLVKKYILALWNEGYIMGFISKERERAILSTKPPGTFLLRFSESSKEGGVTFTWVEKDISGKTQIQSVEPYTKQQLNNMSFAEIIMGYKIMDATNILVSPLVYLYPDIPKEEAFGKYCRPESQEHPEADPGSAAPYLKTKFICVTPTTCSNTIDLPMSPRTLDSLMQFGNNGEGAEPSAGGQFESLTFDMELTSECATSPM
Nuclear factor NF-kappa-B p105 subunit (Homo sapiens), sequence (P19838 whole entry, looked up): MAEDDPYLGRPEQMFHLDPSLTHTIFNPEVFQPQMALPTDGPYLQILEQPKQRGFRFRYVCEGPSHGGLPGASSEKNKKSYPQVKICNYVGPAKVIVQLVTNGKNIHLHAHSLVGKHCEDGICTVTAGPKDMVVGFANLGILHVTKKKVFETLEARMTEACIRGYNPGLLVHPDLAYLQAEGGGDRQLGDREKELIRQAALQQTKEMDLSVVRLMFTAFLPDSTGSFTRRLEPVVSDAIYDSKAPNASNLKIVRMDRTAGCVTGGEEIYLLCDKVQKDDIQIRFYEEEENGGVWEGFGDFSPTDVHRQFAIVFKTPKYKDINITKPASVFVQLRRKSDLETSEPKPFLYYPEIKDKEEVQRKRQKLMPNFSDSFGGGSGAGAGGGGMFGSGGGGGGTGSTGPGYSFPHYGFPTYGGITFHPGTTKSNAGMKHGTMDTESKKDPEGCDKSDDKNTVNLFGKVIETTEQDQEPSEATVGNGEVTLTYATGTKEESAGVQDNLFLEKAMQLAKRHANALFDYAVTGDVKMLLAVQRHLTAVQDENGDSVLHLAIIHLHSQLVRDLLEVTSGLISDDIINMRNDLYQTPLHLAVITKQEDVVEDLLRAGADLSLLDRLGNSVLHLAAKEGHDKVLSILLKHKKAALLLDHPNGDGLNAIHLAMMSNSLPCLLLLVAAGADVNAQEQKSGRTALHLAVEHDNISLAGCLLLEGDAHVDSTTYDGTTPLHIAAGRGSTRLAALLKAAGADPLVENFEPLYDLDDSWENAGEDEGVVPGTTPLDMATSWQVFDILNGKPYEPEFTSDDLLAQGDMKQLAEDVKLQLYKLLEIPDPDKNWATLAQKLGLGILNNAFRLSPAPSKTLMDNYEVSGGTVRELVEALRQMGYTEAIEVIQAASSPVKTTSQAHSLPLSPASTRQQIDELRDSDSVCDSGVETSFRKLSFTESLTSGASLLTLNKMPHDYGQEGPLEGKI

With `CCOc1cc(C(C)(C)C)ccc1C1COC(c2c(F)cccc2F)=N1` (configuration not stated), the molecule was called inactive in assay [1], in assay [3], in [6], in assay [7], in [8] and in [9]. Besides, the call in assay [10], in assay [11], in assay [12], in [13], in assay [14] and in assay [15] was inactive. The molecule was classed as inactive in [16] and in assay [17]. For the same molecule, the AC50 in assay [2] was 4.11 µM (active); in [4], 33 µM (active); in [5] it was 52.9 µM (active); in the assay with MYC, MYC (gene 4609), 33 µM (active).
With `Cc1nc(N(C)C)nc(OC(=O)N(C)C)c1C`, the molecule was classed as inactive in assay [1], in assay [2], in assay [3], in assay [4], in assay [5] and in assay [6]. For the same molecule, the molecule was called inactive in assay [7], in assay [8], in assay [9], in [11], in [12] and in [18]. Moreover, the call in [13], in [14], in assay [15], in assay [16] and in assay [17] was inactive.
`CS(=O)(=O)c1cc(C(F)(F)F)ccc1C(=O)c1cnoc1C1CC1`: the result in assay [1], in assay [2], in assay [3], in [4], in assay [5] and in [6] was inactive. Also, the result in assay [7], in assay [8], in assay [9], in assay [10], in assay [11] and in assay [12] was inactive. For the same molecule, the molecule was called inactive in assay [13], in [14], in [15], in assay [16] and in assay [17].

The values above are taken from PubChem BioAssay (EPA / NIEHS).
